Laboratory results taken from PubChem BioAssay (NCI).
Compounds without any hit were thinned out: in the full panel of roughly 79,000, 15% have a hit. Activity calls are given as the source filed them. Rule as the data show it: active = growth inhibition above about 70%; inactive = the rest.

Experiment: NCI Yeast Anticancer Drug Screen. Data for the rad14 strain (AID 159);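 also: 0% = growth of vehicle-treated control cultures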
Details: S. cerevisiae rad14 strain growth inhibition, active compounds read high
Procedure: Growth inhibition of yeast strains with defined genetic alterations is measured as a screen for potential anti-cancer activity. Selected strains with alterations in DNA damage repair or cell cycle control were exposed to compounds and growth inhibition was measured relative to vehicle treated controls. The strain used in this assay is rad14

Measured: growth inhibition

O=C(O)c1ccccc1-c1ccccc1C(=O)Nc1ccc2c(c1)Cc1ccccc1-2
inactive: at 1.2 µM 7% | at 3.7 µM 9% | at 11.0 µM 21%
active: at 33.0 µM 71% | at 100.0 µM 97%

OCC1OC(OCC(O)C(O)C(O)C(/C=N/Nc2ccccc2)=N/Nc2ccccc2)C(O)C(O)C1O (stereo not given)
inactive: at 1.2 µM -1% | at 3.7 µM 1% | at 11.0 µM 4% | at 33.0 µM 9% | at 100.0 µM 28%

COc1cc2c(c(OC)c1OC)-c1c(cc3c(c1OC)OCO3)CC(C)C(C)(O)C2OC(=O)c1ccccc1 (stereo not given)
inactive: at 1.2 µM 9% | at 3.7 µM 1% | at 11.0 µM -5% | at 33.0 µM -4% | at 100.0 µM 33%

CNC(=O)OCc1c(COC(=O)NC)c(-c2ccc(-c3ccccc3)cc2)n(C)c1C
inactive: at 1.2 µM -13% | at 3.7 µM -13% | at 11.0 µM -21% | at 33.0 µM 13%
active: at 100.0 µM 75%

CCC(=O)Oc1c(Cl)cc(Cl)c2ccccc12
inactive: at 1.2 µM -7% | at 3.7 µM -4% | at 11.0 µM 0% | at 33.0 µM 9% | at 100.0 µM 39%

CN(C)C[C@H]1CC[C@@H](CN(C)C)C1=O
inactive: at 1.2 µM 16% | at 3.7 µM 20% | at 11.0 µM 21% | at 33.0 µM 30% | at 100.0 µM 52%

OC(c1ccc(F)cc1)(c1ccc(F)cc1)C1CC1
inactive: at 1.2 µM -18% | at 3.7 µM -18% | at 11.0 µM -7% | at 33.0 µM 8%
active: at 100.0 µM 97%

CCCCCCCCC/C=C/C=C/C(=O)NCC(=O)NC1C(O)C(O)C(Nc2ncnc3nc[nH]c23)OC1C(O)CO (stereo not given)
inactive: at 1.2 µM -17% | at 3.7 µM -5% | at 11.0 µM -8% | at 33.0 µM 8% | at 100.0 µM 51%
